# VDR inh = blocks the human vitamin D receptor. 400,000 compounds, 0.93% hits. P11473. VDR-SRC2-3 peptide fluorescence polarization, 2 h. Potency, µM, for inactives: max response, negative = inhibition, hits mostly inhibitors; also: % is scaled to controls: 0 for no effect and ±100 for the full control effect
# Target sequence (P11473 whole entry, looked up): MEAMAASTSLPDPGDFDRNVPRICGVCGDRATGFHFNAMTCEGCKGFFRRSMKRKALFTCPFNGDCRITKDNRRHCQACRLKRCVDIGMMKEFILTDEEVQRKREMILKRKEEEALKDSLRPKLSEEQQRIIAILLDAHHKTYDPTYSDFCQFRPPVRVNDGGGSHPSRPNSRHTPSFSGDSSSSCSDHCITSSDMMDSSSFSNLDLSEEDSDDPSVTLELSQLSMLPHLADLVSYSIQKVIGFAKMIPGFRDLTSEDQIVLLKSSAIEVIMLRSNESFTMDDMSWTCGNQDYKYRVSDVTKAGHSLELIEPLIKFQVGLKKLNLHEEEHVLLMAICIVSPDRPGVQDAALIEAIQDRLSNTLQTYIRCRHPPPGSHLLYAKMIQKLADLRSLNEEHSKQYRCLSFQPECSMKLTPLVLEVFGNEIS
#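 Inhibition of the VDR/SRC2-3 peptide interaction is quantified by fluorescence polarization. Compounds (23 nl, pintool) incubate with the reagents for 2 hours at ambient room temperature.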
# Vif-A3F inh = Vif-A3F binding inhibition. AID 602313. Potency, µM (doses to about 46.1 µM), inactives show top-dose activity, negative = active. HeLa A3F-eYFP + Vif (tagged APOBEC3F with the HIV-1 protein that degrades it), YFP fluorescence increase. 390,000 compounds, 0.2% hits; also: % of control where 0% means no effect; nearly all actives have a fitted effect of over 65% in size
#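 HeLa cells stably expressing A3F-eYFP plus Vif, plated and incubated overnight at 37 deg C, then exposed to compounds overnight at 37 deg C. Blocked degradation read as raised yellow fluorescence (Ex 488/Em 500-530).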
# Vif-APOBEC3G blk = blocks the Vif interaction with human APOBEC3G; 410,000 compounds, 0.076% hits; Potency, µM (series often up to 46.1 µM), inactives show at the top dose activity, negative = active, most hits filed as inhibitors; Q9HC16; HeLa A3G-eYFP + Vif (tagged APOBEC3G with the HIV-1 protein that degrades it), YFP fluorescence, overnight; AID 602310; also: % is scaled to controls: 0 for no effect and ±100 for the full control effect; nearly all actives have a fitted effect of over 60% in size
#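 Read-out is eYFP fluorescence (Ex 488/Em 500-530) from Vif-expressing HeLa A3G-eYFP cells; more signal means A3G escaped Vif-mediated degradation. Cells plated overnight, compound pinned in, incubated overnight at 37 deg C.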
# TrxR1 inh = blocks rat thioredoxin reductase 1; recombinant rTrxR1, NADPH fluorescence consumption, selenite substrate; O89049; Potency, µM (doses to about 114 µM), for the others: top-dose activity change, negative = inhibition, hits mostly inhibitors; 390,000 compounds, 1% hits; also: % is scaled to controls: 0 for no effect and ±100 for the full control effect; nearly all actives have a fitted effect of over 65% in size
#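 Rat TrxR1 (90 nM in the dispensed reagent) was pre-reduced with 400 uM NADPH for 5 min at room temperature, then incubated with compound for 15 min. After 400 uM selenite was added, NADPH fluorescence (Ex 340/Em 450 nm) was followed for 8 min.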
# TrxR1 substrate = substrates of rat thioredoxin reductase 1; O89049; 390,000 compounds, 0.01% hits; Potency, µM (series often up to 114 µM), without a hit: at the top dose activity change, negative = substrate turnover; purified TrxR1 substrate turnover, NADPH consumption readout; AID 588456; also: % is scaled to controls: 0 for no effect and ±100 for the full control effect; nearly all actives have a fitted effect of over 50% in size
#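 Rat TrxR1, dispensed at 90 nM, was prereduced with 400 uM NADPH (final) for 5 min at ~22 deg C, then incubated with compound 15 min before 400 uM selenite. A first-read NADPH fluorescence drop versus no-compound background flagged substrates.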
# The depositor's hits bear a star; i = inactive; u = inconclusive; x = no result shown; [ ] = dose if it differs, or a comment. This is a sample that favours compounds with a hit; in the whole collection about 1.8% have one here. Calls follow the shape of the dose curve; as a rule, active = well fitted curve in the direction sought with a large enough effect; inconclusive = small, poorly fitted or top-dose-only effect, or another doubt; inactive = no such curve, though single readings can be large; an effect the other way counts as inactive or inconclusive. Potency is read from the fitted curve at half-maximal effect.
SMILES,VDR inh,Vif-A3F inh,Vif-APOBEC3G blk,TrxR1 inh,TrxR1 substrate
O=c1[nH]c2cc3c(cc2cc1CN(Cc1cccnc1)Cc1nnnn1Cc1ccco1)OCCO3,-4%,-15%,-3%,11µM*,56%
COc1ccccc1/C=C1\C=Cc2ccccc21,x,x,-16%,22µM*,-13%
O=C1CS(=O)(=O)N(Cc2cccc(F)c2)c2ccc(Br)cc21,1%,1%,-8%,79µM*,-4%
Cc1cc(S(=O)(=O)NCc2ccco2)c(C)cc1Cl,-29%,2%,2%,71µM*,-2%
COc1cc(/C=N\Nc2ccc([N+](=O)[O-])cc2)ccc1OCC(=O)Nc1ccc(C)c(C)c1,-14%,10µM*,-1%,-8%,-7%
CC(C)c1nc2sc3c(=O)[nH]c(=S)[nH]c3c2c2c1CCCC2,71µM*,-7%,-1%,u,-4%
CN1CCc2nc3sc(C(=O)Nc4c(F)cccc4F)c(N)c3cc2C1,-9%,-15%,-4%,-8%,6%
CNc1nc(-c2ccccc2)c(-c2ccccc2)s1,-1%,x,x,17%,64%
Cc1ccc(C(=O)NCC(=O)OCC(=O)c2ccc3ccccc3c2)cc1,-24%,x,1%,16%,9%
CC(=O)N1N=C(c2c(-c3ccccc3)c3cc(C)ccc3[nH]c2=O)CC1c1ccco1 (centres undefined),-11%,-6%,-6%,-26%,0%
Nc1cc(S(=O)(=O)O)cc2ccc(S(=O)(=O)O)cc12,5%,-1%,-1%,u,195%
CC(=O)Oc1ccc(N2C(=O)C3C4C=CC(C5CC45)C3C2=O)cc1[N+](=O)[O-] (centres undefined),u,1%,1%,45µM*,-11%
COc1cc(N)c(NC(=O)/C=C/c2nc3cc(OC)c(OC)cc3[nH]2)cc1OC,x,x,-2%,-89%,i
Cc1ccc(C)c(S(=O)(=O)ON2C(=O)c3ccccc3C2=O)c1,20µM*,4%,-27%,3.2µM*,24%
CCOC(=O)/C(C#N)=C\c1ccc(CC)s1,-11%,-8%,0%,1%,-10%
O=C(Oc1ccccc1[N+](=O)[O-])c1cccnc1,-22%,-12%,-1%,14µM*,-4%
c1cn(-c2cc(-c3ccc4c(c3)OCO4)ncn2)cn1,64%,x,x,x,x
COc1ccc(-n2c(SCC(=O)C(C)(C)C)nc3c(sc(=S)n3-c3ccccc3)c2=O)c(OC)c1,32µM*,-6%,0%,0%[57.1 µM],7%[57.1 µM]
Cc1ccccc1-c1cncnc1Nc1ccccc1,45µM*,x,x,x,x
S=c1ncc2[nH]c(=S)[nH]c2[nH]1,32µM*,-11%,2%,-15%,-6%
CCCc1c(C)c2ccc(O)c(CN3CCN(c4ccc(F)cc4)CC3)c2oc1=O,7%,2%,-2%,u,74%
Cc1ccc(NC(=O)COC(=O)/C=C/c2ccc(Br)o2)cc1S(=O)(=O)N(C)C,-9%,-15%,3%,50µM*,-2%
O=C(Nc1nc(=O)c2ccccc2s1)c1ccc(F)cc1,71µM*,-8%,-8%,40%,-9%
O=c1[nH][nH]c(=S)n1C1CCCCC1,35µM*,-7%,2%,-12%[57.1 µM],-6%[57.1 µM]
O=C1NN(c2ccc(Cl)c(Cl)c2)C(=O)/C1=C/c1ccc(-c2ccccc2C(=O)O)o1,45µM*,0%,1%,u,u
SMILES,VDR inh,Vif-A3F inh,Vif-APOBEC3G blk,TrxR1 inh,TrxR1 substrate
O=C1C(=O)N(CCN2CCOCC2)C(c2ccccn2)/C1=C(/O)c1ccc(F)cc1 (centres undefined),-9%,5%,1%,u,-10%
CC(=O)Nc1ccc(NC(=O)COC(=O)c2ccccc2OCc2cccc(Br)c2)cc1,x,x,-1%,4%,-4%
CN1[C@H]2CC(OC(=O)[C@H](CO)c3ccccc3)C[C@H]1[C@H]1O[C@H]12 (some centres undefined),-10%,x,x,x,x
Cc1oc(-c2ccc(Cl)cc2)nc1CS(=O)CC(=O)NC1CCCCCC1 (centres undefined),6%,-9%,1%,u,-3%
COc1cccc(NC(=O)Cn2nnc(-c3nc(-c4ccccc4)no3)c2N)c1,2%,-5%,-5%,29%[57.1 µM],-2%[57.1 µM]
CC(C)OC(=O)/C(=C/c1ccco1)c1ccccc1,-3%,-12%,0%,-29%,3%[57.1 µM]
Cc1ccc2[nH]c(=O)c(CN(Cc3cccnc3)Cc3nnnn3CCN3CCOCC3)cc2c1,3%,-4%,1%,11µM*,10%
O=C(CC1Oc2ccccc2NC1=O)NCc1ccccc1 (centres undefined),u,0%,-1%,10%,-1%
COCCNC(=O)/C(C#N)=C/c1ccc(OC(=O)c2cccs2)c(OC)c1,71µM*,-29%,-1%,-4%[57.1 µM],-24%[57.1 µM]
O=C1C(F)=CC(COC(c2ccccc2)(c2ccccc2)c2ccccc2)OC1n1cc(F)c(=O)[nH]c1=O (centres undefined),45µM*,10%,-13%,-60%[57.1 µM],10%[57.1 µM]
COCc1cc(O)c(O)c(O)c1-c1c(COC)cc(O)c(O)c1O,16µM*,x,1%,14µM*,-9%
COc1cc2c(NC3CCN(C)CC3)nc(N3CCCN(C)CC3)nc2cc1OCCCC(C)C,x,x,4%,-2%,68%
CC1(C)OC(=O)C2(Cc3ccccc3N3CCCC32)C(=O)O1 (centres undefined),-16%,x,2%,17%,17%
COc1cc(/C=C2\SC(=S)N(CCC(=O)Nc3ccccc3)C2=O)cc(OC)c1OC,1%,u,u,19%[57.1 µM],0%[57.1 µM]
COc1ccc(NC(=O)c2nc(SCc3ccc(F)cc3)ncc2Cl)cc1,5%,-2%,0%,0%,-4%
Fc1ccc(N=c2ssnc2Cl)c(F)c1,35µM*,-12%,2%,-9%[57.1 µM],-4%[57.1 µM]
CCOC(=O)/C=C(/C)N1N=C(c2ccc(OC)cc2)CC1c1cccc([N+](=O)[O-])c1 (centres undefined),u,3%,0%,50µM*,-11%
O=C(CCN1CCc2ccccc2C(c2ccccc2)C1)c1ccc2c(c1)OCCO2 (centres undefined),u,2%,u,1.1µM*,-12%
O=C(Nc1nc(-c2ccccn2)cs1)C1CCCC1,-14%,7.1µM*,-2%,19%[57.1 µM],12%[57.1 µM]
CC(=O)Nc1c(C)nn(-c2ccccc2)c1N1CCC(C(=O)Nc2cccc(C(F)(F)F)c2)CC1,18%,0%,-14%,11%[57.1 µM],4%[57.1 µM]
OCc1ccccc1SSc1ccccc1CO,8.9µM*,4%,-9%,153%[57.1 µM],-2%[57.1 µM]
O=C(O)c1cccs1,x,x,2%,14%,6%

# Screens from PubChem BioAssay.
